# “And” between values parts separate entries of the source, which are not always exact repeats. Equal values may be shown once. Inconclusive results are not listed. Where a call stands in place of a potency, no number is given. Where a structure was tested more than once in an assay, its records may differ in their call. The source made the active and inactive calls. Unless noted, calls come from the whole dose curve; as a rule, active = well fitted curve in the direction sought with a large enough effect in the repeat runs; inconclusive = weak or mixed curves; inactive = no such curve, though single readings can be large; an effect the other way counts as inactive or inconclusive.
# Key:
# [1] = qHTS assay to identify small molecule agonists of the RXR signaling pathway - cell viability counter screen (AID 1159529); note: nearly all actives have a fitted effect of over 50% in size; note: potency is the fitted concentration of half-maximal effect
# In short: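 Tox21 10K compounds were tested for cytotoxicity against GeneBLAzer RXR-alpha HEK 293T cells grown in 2% charcoal-stripped FBS. Exposure lasted 16 hr at 37 C, 5% CO2; viability read by CellTiter-Glo luminescence.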
# [2] = qHTS assay to identify small molecule antagonists of the retinoic acid receptor (RAR) signaling pathway (AID 1159552; note: nearly all actives have a fitted effect of over 50% in size; note: potency is the fitted concentration of half-maximal effect)
# In short: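 Overnight-plated C3RL4 reporter cells get compound, then retinol to 1 uM final; plates sit 6 hr at 37 C, 5% CO2. A luciferase reagent is added and light output recorded after 30 min at room temperature.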
# [3] = qHTS assay to identify small molecule antagonists of the estrogen related receptor (ERR) signaling pathway from Tox21 library - cell viability counter screen (AID 1224834); note: nearly all actives have a fitted effect of over 30% in size; note: potency is the fitted concentration of half-maximal effect
# In short: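 ERR reporter cells were plated 6 h before compound addition, then exposed to test compounds in DMSO for 17.5 h at 37 C. Viability was read as CellTiter-Fluor fluorescence after a 30-minute incubation at 37 C.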
# [4] = qHTS assay to identify small molecule agonists of the constitutive androstane receptor (CAR) signaling pathway - cell viability counter screen (AID 1224836); note: nearly all actives have a fitted effect of over 45% in size; note: potency is the fitted concentration of half-maximal effect
# In short: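 Fluorescence from CellTiter-Fluor indicates live cells after 23 h exposure. The human hepatoma line expresses hCAR and a CYP2B6-2.2kb reporter. Incubation medium contains 0.75 uM PK11195 (final).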
# [5] = qHTS assay to identify small molecule antagonists of the constitutive androstane receptor (CAR) signaling pathway - cell viability counter screen (AID 1224837); note: nearly all actives have a fitted effect of over 45% in size; note: potency is the fitted concentration of half-maximal effect
# In short: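 HepG2 cells stably expressing hCAR and a CYP2B6-2.2kb reporter were plated and pre-incubated 4 hr at 37 C/5% CO2, then given compounds at 15 concentrations plus 50 nM CITCO (final). After 23 hr, viability was read by CellTiter-Fluor fluorescence.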
# [6] = biological target: Nuclear receptor subfamily 1 group I member 3 (Homo sapiens) (UniProt Q14994); test: qHTS assay to identify small molecule agonists of the constitutive androstane receptor (CAR) signaling pathway (AID 1224839); note: nearly all actives have a fitted effect of over 15% in size; note: potency is the fitted concentration of half-maximal effect;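 for activation: HepG2 cells stably carrying human CAR and a CYP2B6 luciferase reporter; series mostly up to about 92 µM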
# Nuclear receptor subfamily 1 group I member 3 (Homo sapiens), sequence (Q14994 whole entry, looked up): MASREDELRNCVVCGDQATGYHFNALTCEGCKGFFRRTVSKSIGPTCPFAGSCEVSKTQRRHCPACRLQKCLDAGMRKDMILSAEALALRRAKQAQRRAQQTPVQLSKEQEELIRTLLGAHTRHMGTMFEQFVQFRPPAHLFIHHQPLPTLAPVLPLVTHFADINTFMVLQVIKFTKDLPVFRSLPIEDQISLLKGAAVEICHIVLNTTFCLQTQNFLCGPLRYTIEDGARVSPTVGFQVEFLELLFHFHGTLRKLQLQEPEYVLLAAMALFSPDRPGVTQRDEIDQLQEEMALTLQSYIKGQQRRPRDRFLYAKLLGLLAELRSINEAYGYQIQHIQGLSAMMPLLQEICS
# In short: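 Stable hCAR/CYP2B6-2.2kb HepG2 line in DMEM with 10% FBS; compounds (15 concentrations) and 0.75 uM PK11195 final, 24 h at 37 C/5% CO2, then ONE-Glo luminescence after 30 min.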
# [7] = qHTS assay to identify small molecule antagonists of the estrogen related receptor signaling pathway with the pleiotropic PPARgamma coactivator (PGC) from Tox21 10K library - cell viability counter screen (AID 1224840; active = well fitted cell-killing curve with a large enough effect in the repeat runs, not every such curve was filed as active; note: nearly all actives have a fitted effect of over 40% in size; note: potency is the fitted concentration of half-maximal effect)
# In short: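 PGC/ERR cells were seeded at 2,000 cells/well and left 6 hours at 37 C/5% CO2 before pin-tool addition of compounds in DMSO. After 17.5 hours at 37 C, CellTiter-Fluor was added and fluorescence read 30 minutes later.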
# [8] = biological target: Luciferin 4-monooxygenase (Photinus pyralis) (UniProt P08659); test: qHTS assay to identify small molecule inhibitors of firefly luciferase (AID 1224835); note: nearly all actives have a fitted effect of over 25% in size; note: potency is the fitted concentration of half-maximal effect
# Luciferin 4-monooxygenase (Photinus pyralis), sequence (P08659 whole entry, looked up): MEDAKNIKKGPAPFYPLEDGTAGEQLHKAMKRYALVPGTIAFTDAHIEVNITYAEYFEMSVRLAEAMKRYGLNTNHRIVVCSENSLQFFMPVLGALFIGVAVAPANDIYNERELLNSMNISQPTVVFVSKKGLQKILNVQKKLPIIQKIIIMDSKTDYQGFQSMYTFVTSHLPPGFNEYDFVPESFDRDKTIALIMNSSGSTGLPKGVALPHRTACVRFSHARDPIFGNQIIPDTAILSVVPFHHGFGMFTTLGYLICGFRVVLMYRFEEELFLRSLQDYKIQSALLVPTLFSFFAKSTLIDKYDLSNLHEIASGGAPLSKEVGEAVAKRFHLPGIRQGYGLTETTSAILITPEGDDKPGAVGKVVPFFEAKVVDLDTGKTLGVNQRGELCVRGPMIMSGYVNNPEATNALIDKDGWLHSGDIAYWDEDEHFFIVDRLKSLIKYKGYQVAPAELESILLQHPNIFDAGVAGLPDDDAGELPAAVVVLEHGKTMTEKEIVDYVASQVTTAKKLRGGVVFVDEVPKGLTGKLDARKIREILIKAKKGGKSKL
# In short: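 Inhibition of purified Photinus luciferase is measured by luminescence. Substrate levels (D-luciferin, ATP) sit at their KM values. Each compound is tested in a concentration series.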
# [9] = qHTS assay to identify small molecule antagonists of the estrogen related receptor signaling pathway with the pleiotropic PPARgamma coactivator (PGC) from Tox21 10K library (AID 1224841; call rule not given here; note: actives are mostly falling curves and most rising ones were filed inactive; nearly all actives have a fitted effect of over 50% in size; note: potency is the fitted concentration of half-maximal effect)
# In short: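 PGC/ERR reporter cells were seeded at 2,000 cells/well and held 6 hours at 37 C/5% CO2 before pin-tool addition of compounds in DMSO. After 18 hours at 37 C, One-Glo was added and luminescence read after 30 minutes at room temperature.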
# [10] = qHTS assay to identify small molecule agonists of the estrogen related receptor signaling pathway with the pleiotropic PPARgamma coactivator (PGC) from Tox21 10K library (AID 1224842); note: nearly all actives have a fitted effect of over 15% in size; note: potency is the fitted concentration of half-maximal effect
# In short: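 Luminescence from One-Glo (30 min, room temperature) measured after PGC/ERR cells had 18 h at 37 C with pinned compound (23 nL in DMSO). Cells had been seeded at 2,000 per well and pre-incubated 6 h.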
# [11] = biological target: Thyrotropin receptor (Homo sapiens) (UniProt P16473); test: qHTS assay to identify small molecule agonists of the thyroid stimulating hormone receptor (TSHR) signaling pathway (AID 1224843; calls by dose curve; note: nearly all actives have a fitted effect of over 45% in size; note: potency is the fitted concentration of half-maximal effect)
# Thyrotropin receptor (Homo sapiens), sequence (P16473 whole entry, looked up): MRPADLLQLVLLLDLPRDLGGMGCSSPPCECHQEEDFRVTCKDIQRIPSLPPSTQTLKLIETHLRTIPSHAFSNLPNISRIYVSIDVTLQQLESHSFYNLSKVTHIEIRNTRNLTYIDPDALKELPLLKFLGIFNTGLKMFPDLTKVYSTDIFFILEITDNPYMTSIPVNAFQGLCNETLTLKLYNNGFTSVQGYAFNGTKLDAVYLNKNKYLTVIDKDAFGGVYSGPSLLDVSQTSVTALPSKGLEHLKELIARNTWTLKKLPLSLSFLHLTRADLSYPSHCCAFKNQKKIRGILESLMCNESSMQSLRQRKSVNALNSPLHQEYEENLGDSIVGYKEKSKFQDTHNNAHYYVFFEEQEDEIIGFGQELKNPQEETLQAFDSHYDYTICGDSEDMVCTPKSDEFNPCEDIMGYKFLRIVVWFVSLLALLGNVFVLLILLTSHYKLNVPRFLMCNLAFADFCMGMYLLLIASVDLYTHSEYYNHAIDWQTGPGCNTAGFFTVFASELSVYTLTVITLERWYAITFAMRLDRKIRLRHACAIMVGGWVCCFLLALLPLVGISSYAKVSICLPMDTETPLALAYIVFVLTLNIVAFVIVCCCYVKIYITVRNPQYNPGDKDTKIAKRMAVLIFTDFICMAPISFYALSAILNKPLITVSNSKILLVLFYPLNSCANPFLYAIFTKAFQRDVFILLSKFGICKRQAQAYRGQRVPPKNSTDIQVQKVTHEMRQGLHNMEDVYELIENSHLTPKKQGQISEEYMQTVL
# In short: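 HEK293 cells stably bearing the thyrotropin receptor were plated at 800 cells/well and challenged with compound (30 min, RT). Accumulated cAMP was quantified via cAMP-d2 competing for cryptate-tagged antibody.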
# [12] = qHTS assay to identify small molecule antagonists of the retinoid acid receptor (RAR) signaling pathway - cell viability counter screen (AID 1159551); note: nearly all actives have a fitted effect of over 35% in size; note: potency is the fitted concentration of half-maximal effect
# In short: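 C3RL4 cells were seeded overnight at 37 C, then treated with compounds plus 1 uM (final) retinol for 6 h at 37 C. Viability was read as ATP by CellTiter-Glo luminescence after 30 min at room temperature.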
# [13] = qHTS assay to identify small molecule agonists of the retinoic acid receptor (RAR) signaling pathway (AID 1159553); note: potency is the fitted concentration of half-maximal effect
# In short: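 C3RL4 cells carrying a RARE luciferase reporter were plated overnight at 37 C, then exposed to compounds in DMSO for 6 hr at 37 C and 5% CO2. Luminescence was read 30 min after luciferase reagent addition at room temperature.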
# [14] = biological target: Nuclear receptor subfamily 1 group I member 3 (Homo sapiens) (UniProt Q14994); test: qHTS assay to identify small molecule antagonists of the constitutive androstane receptor (CAR) signaling pathway (AID 1224838); note: nearly all actives have a fitted effect of over 40% in size; note: potency is the fitted concentration of half-maximal effect
# In short: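 HepG2 cells stably co-transfected with hCAR and a CYP2B6-2.2kb luciferase reporter were seeded 4 h before compound addition at 15 concentrations. Cells were stimulated with 50 nM CITCO (final) for 24 h at 37 C; luciferase luminescence was then read.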
# [15] = qHTS assay to identify small molecule antagonists of the estrogen related receptor (ERR) signaling pathway - cell viability counter screen (AID 1224818); note: potency is the fitted concentration of half-maximal effect;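 note: viability measured after 17.5 h of compound exposure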
# In short: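 ERR reporter cells plated 6 h at 37 C/5% CO2, then compounds in DMSO pin-transferred and incubated 17.5 h at 37 C. Viability read as CellTiter-Fluor fluorescence after 30 min at 37 C.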
# [16] = qHTS assay to identify small molecule antagonists of the estrogen related receptor (ERR) signaling pathway (AID 1224819; note: potency is the fitted concentration of half-maximal effect; nearly all actives have a fitted effect of over 50% in size)
# In short: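 ERR reporter cells were plated at 2,000 cells/well and left 6 h at 37 C/5% CO2 before pin-tool transfer of compounds in DMSO. After 18 h at 37 C, One-Glo was added and luminescence was read 30 min later at room temperature.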
# [17] = qHTS assay to identify small molecule agonists of the estrogen related receptor (ERR) signaling pathway (AID 1224820)
# In short: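 ERR reporter cells (NTP line) plated 2,000/well, incubated 6 h at 37 C/5% CO2, then pinned with compounds in DMSO and held 18 h at 37 C. One-Glo added; luminescence read after 30 min at room temperature.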
# [18] = system: estrogen-related receptor alpha (ERRalpha) with PGC-1alpha coactivator, human; test: qHTS assay to identify small molecule antagonists of the estrogen related receptor signaling pathway with the pleiotropic PPARgamma coactivator (PGC) (AID 1224821; calls by dose curve)
# In short: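 Cells engineered for PGC/ERR signalling (line from NTP) were plated 6 h at 37 C/5% CO2, then exposed to DMSO-dissolved compound for 18 h at 37 C. Luciferase activity was read by One-Glo luminescence after 30 min at room temperature.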
# [19] = qHTS assay to identify small molecule antagonists of the estrogen related receptor signaling pathway with the pleiotropic PPARgamma coactivator (PGC) cell viability counter screen (AID 1224822; note: potency is the fitted concentration of half-maximal effect)
# In short: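 PGC/ERR cells were seeded at 2,000 cells/well, rested 6 h at 37 C/5% CO2, then given compounds in DMSO by pin tool and incubated 17.5 h at 37 C. Viability came from CellTiter-Fluor fluorescence after 30 min.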
# [20] = qHTS assay to identify small molecule agonists of the estrogen related receptor signaling pathway with the pleiotropic PPARgamma coactivator (PGC) (AID 1224823)
# In short: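 PGC/ERR reporter cells were seeded, rested 6 h at 37 C/5% CO2, then exposed to compounds in DMSO by pin transfer for 18 h at 37 C. Luciferase activity was read as luminescence after One-Glo reagent and 30 min at room temperature.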
smiles,measurement,setting,value
CC(C)(C)c1ccc(C(=O)CCCN2CCC(OC(c3ccccc3)c3ccccc3)CC2)cc1,Potency,[1],15.1 µM (active)
same,Potency,[2],26.6 µM (active)
same,Potency,[3],23.7 µM (active)
same,Potency,[4],29.8 µM (active)
same,Potency,[5],29.8 µM (active)
same,Potency,[6],inactive
same,Potency,[7],29.8 µM (active)
CCCCC(CC)CN=C(N)NC(N)=NCCCCCCN=C(N)NC(N)=NCC(CC)CCCC (stereo not given),Potency,[1],8.49 µM (active)
same,Potency,[2],11.9 µM (active)
same,Potency,[3],11.9 µM (active)
same,Potency,[8],inactive
same,Potency,[4],26.6 µM (active)
same,Potency,[5],23.7 µM (active)
same,Potency,[7],16.8 µM (active)
same,Potency,[9],23.7 µM (active)
same,Potency,[10],inactive
CCCCCCCCCCCCc1ccc(O)cc1,Potency,[1],13.8 µM (active)
same,Potency,[2],48.6 µM (active)
same,Potency,[3],54.5 µM (active)
same,Potency,[8],inactive
same,Potency,[7],48.6 µM (active)
same,Potency,[9],54.5 µM (active)
same,Potency,[10],inactive
same,Potency,[11],27.3 µM (active)
On1ccccc1=S,Potency,[1],2.43 µM (active)
same,Potency,[3],1.71 µM (active)
same,Potency,[4],1.21 µM (active)
same,Potency,[5],0.762 µM (active)
same,Potency,[7],0.605 µM (active)
same,Potency,[9],3.4 µM (active)
same,Potency,[10],inactive
CCCCCCOC(=O)c1ccc(O)cc1,Potency,[12],inactive
same,Potency,[2],inactive
same,Potency,[13],4.33 µM (active) and 1.93 µM (active)
same,Potency,[8],31.8 µM (active) and 28.3 µM (active)
same,Potency,[4],inactive
same,Potency,[5],inactive
same,Potency,[6],27.3 µM (active) and 54.5 µM (active)
same,Potency,[7],inactive
same,Potency,[9],inactive
same,Potency,[10],30.7 µM (active) and 9.69 µM (active)
same,Potency,[11],inactive
O=C(OCC1CO1)C1CCCCC1C(=O)OCC1CO1 (stereo not given),Potency,[1],inactive
same,Potency,[8],inactive
same,Potency,[4],inactive
same,Potency,[6],inactive
same,Potency,[10],inactive
same,Potency,[11],inactive
CO[Si](CCCNc1ccccc1)(OC)OC,Potency,[12],inactive
same,Potency,[2],inactive
same,Potency,[13],inactive
same,Potency,[3],inactive
same,Potency,[8],inactive
same,Potency,[4],inactive
same,Potency,[5],inactive
same,Potency,[14],inactive
same,Potency,[6],inactive
same,Potency,[7],inactive
same,Potency,[11],inactive
OCCCCCCCCCCCCBr,Potency,[12],inactive
same,Potency,[2],inactive
same,Potency,[13],inactive
same,Potency,[8],inactive
same,Potency,[4],inactive
same,Potency,[5],inactive
same,Potency,[14],inactive
same,Potency,[11],inactive
C[n+]1cc2c3c(ccc2c2ccc4cc5c(cc4c21)OCO5)OCO3,Potency,[12],3.66 µM (active)
same,Potency,[2],1.83 µM (active)
same,Potency,[15],2.87 µM (active)
same,Potency,[16],3.1 µM (active)
same,outcome,[17],inactive
same,Potency,[18],2.28 µM (active)
same,Potency,[19],0.944 µM (active)
same,outcome,[20],inactive
same,Potency,[3],2.91 µM (active)
same,Potency,[8],6.74 µM (active)
same,Potency,[4],2.91 µM (active)
same,Potency,[5],2.59 µM (active)
same,Potency,[14],2.91 µM (active)
same,activation,[6],-21.2% [at 19 µM] (inactive)
same,Potency,[7],3.26 µM (active)
same,Potency,[9],7.3 µM (active)
same,activation,[10],-34.9% [at 19 µM] (inactive)
same,activation,[11],-8.77% [at 19 µM] (inactive)
Cn1cc(C(=O)[C@@H]2CCc3nc[nH]c3C2)c2ccccc21,Potency,[12],inactive
same,Potency,[2],inactive
same,Potency,[13],inactive
same,Potency,[3],inactive
same,Potency,[8],inactive
same,Potency,[4],inactive
same,Potency,[5],inactive
same,Potency,[14],inactive
same,Potency,[7],inactive
same,Potency,[10],inactive
same,Potency,[11],inactive
NNc1nc(-c2ccc([N+](=O)[O-])cc2)cs1,Potency,[12],43.3 µM (active)
same,Potency,[2],inactive
same,Potency,[13],54.5 µM (active)
same,Potency,[3],6.86 µM (active)
same,Potency,[8],31.7 µM (active)
same,Potency,[4],54.5 µM (active)
same,Potency,[5],54.5 µM (active)
same,Potency,[14],inactive
same,Potency,[9],48.6 µM (active)
same,Potency,[10],inactive
Clc1ccccc1C(c1ccccc1)(c1ccccc1)n1ccnc1,Potency,[12],68.6 µM (active) and inactive
same,Potency,[2],19.3 µM (active)
same,Potency,[13],inactive
same,Potency,[15],inactive
same,Potency,[16],12.8 µM (active)
same,outcome,[17],inactive
same,Potency,[18],20.3 µM (active)
same,outcome,[20],inactive
same,Potency,[3],27.3 µM (active) and 11.9 µM (active)
same,Potency,[8],inactive
same,Potency,[7],17.2 µM (active)
same,Potency,[9],5.45 µM (active) and 9.44 µM (active)
same,Potency,[10],inactive
same,Potency,[11],inactive
